From PubChem BioAssay (NCATS)
Results filed as inconclusive are left out. Unmarked numbers belong to inactive results. The source made the active and inactive calls. Calls follow the shape of the dose curve; as a rule, active = well fitted cell-killing curve with a large enough effect; inconclusive = small, poorly fitted or top-dose-only effect, or effect the other way; inactive = flat fitted curve, though single readings scatter.
% is scaled to controls: 0 for no effect and ±100 for the full control effect; potency is read from the fitted curve at half-maximal effect.

The compounds below were run on Tov112D (assay: Primary qHTS to identify gynecologic anti-cancer compounds using libraries of approved drugs and bioactive compounds (AID 1345084; also: nearly all actives have a fitted effect of over 55% in size)). Conditions: Gynecologic cancer cell panel viability, ATPlite luminescence, 48 h; series mostly up to 57.5 µM; activity change, negative = cytotoxicity: at the top concentration.
Summary of the method: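 Cytotoxicity screen measuring ATP content by luciferase luminescence. Each compound is applied at five concentrations for 48 h at 37 C with 5% CO2.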
COc1ccc(CC2C(=O)NC(C)C(=O)N(C)C3Cc4ccc(cc4)Oc4cc(ccc4OC4OC(CO)C(O)C(O)C4O)CC(C(=O)NC(C)C(=O)NC(C)C(=O)N2C)N(C)C3=O)cc1 (stereo not drawn) was tested, and the Potency was 0.501 µM (active). In the case of N#Cc1cc(F)cc(-c2nc(-c3ccccn3)no2)c1, the “activity change, negative = cytotoxicity” value is reported as -19.4%. CN(C)C/C=C/C(=O)Nc1cccc(C(=O)Nc2cccc(Nc3ncc(Cl)c(-c4c[nH]c5ccccc45)n3)c2)c1 was tested, and the Potency was 1.26 µM (active). O=C(c1cn(Cc2cncn2Cc2ccc(Br)cc2)cc1-c1cccc2ccccc12)N1CCOCC1 was tested, and the “activity change, negative = cytotoxicity” value was -27.6%. COc1cc2c(cc1OC)-c1[nH]nc(Nc3cccc(F)c3)c1C2 was tested, and the Potency was 0.282 µM (active). For Cc1cc(O)c(-c2ccc([C@@H](C)CN(C)C)cc2)c2c1[nH]c(=O)c1sccc12, the Potency was 0.282 µM (active). CC[C@H](CO)Nc1nc(NCc2ccc(-c3ccccn3)cc2)c2ncn(C(C)C)c2n1 was tested, and the Potency was 1.78 µM (active). With C[C@@H]1C[C@H]2O[C@@H]2/C=C\C=C\C(=O)Cc2c(Cl)c(O)cc(O)c2C(=O)O1 the activity change, negative = cytotoxicity was -26.2% [at 11.6 µM]. With O=C1NC(=O)C(c2cn3c4c(cccc24)CCC3)C1c1c[nH]c2ccccc12 (stereo not drawn) the Potency was 5.01 µM (active). For Cc1ccc([N+](=O)[O-])cc1S(=O)(=O)N(C)/N=C/c1cnc2ccc(Br)cn12, the Potency was 0.355 µM (active). For C=C1C(OC(C)=O)CCC2(C)CC3(OC)OC(=O)C(C)=C3CC12 (stereo not drawn), the “activity change, negative = cytotoxicity” value was 4.46% [at 38.5 µM]. Cn1cc(S(=O)(=O)c2ccc(Cl)cc2)c2cccc(N3CCNCC3)c21 was tested, and the Potency was 28.2 µM (active). For CC(C)NCC(C(=O)N1CCN(c2ncnc3c2C(C)CC3O)CC1)c1ccc(Cl)cc1 (stereo not drawn), the “activity change, negative = cytotoxicity” value was 0.112%. With C=C1C(=O)O[C@@H]2[C@H]1CCC(C)=C1CCC(=O)O[C@]12C the “activity change, negative = cytotoxicity” value was -14.8%. With CCCNc1ccc2ncc(-c3ccc4[nH]ncc4c3)n2n1 the Potency was 3.55 µM (active). COc1cc2ncnc(Nc3cccc(Cl)c3F)c2cc1OC(=O)N1CCN(C)C[C@H]1C was tested, and the Potency was 22.4 µM (active). In the case of COc1ccc(Oc2cc(C)c(-c3csc(NC(=O)c4ccncc4)n3)c(C)c2)cc1, the “activity change, negative = cytotoxicity” value is reported as -39.1%. With CCN(CC)c1ccc2c(O)c(C=Nc3ccc(CC(=O)O)c(-c4c5c(nc6ccccc46)CCC(C(=O)NN)C5)c3)c(=O)oc2c1 (stereo not drawn) the “activity change, negative = cytotoxicity” value was -22.6%. In the case of CCC1=CC2CN(C1)Cc1c([nH]c3ccccc13)[C@@](C(=O)OC)(c1cc3c(cc1OC)N(C)[C@H]1[C@@](O)(C(=O)OC)[C@H](OC(C)=O)[C@]4(CC)C=CCN5CC[C@]31[C@@H]54)C2 (stereo partly drawn), the Potency is reported as 0.0708 µM (active). In the case of FC(F)(F)c1ccc(Nc2nc(-c3c(C(F)(F)F)nc4ccccn34)cs2)cc1, the Potency is reported as 0.708 µM (active). For CC1=C(CO)C(=O)O[C@@H]([C@@H](C)[C@H]2CC[C@H]3[C@@H]4C[C@H]5O[C@]56[C@@H](O)C=CC(=O)[C@]6(C)[C@H]4CC[C@]23C)C1, the Potency was 10 µM (active). C=C1C(=O)OC2C1CCC(=C)C1CC(OC(C)=O)C(=C)C12 (stereo not drawn) was tested, and the “activity change, negative = cytotoxicity” value was -8.37%. COc1ccc2[nH]c3c(-c4cccc5ccccc45)nccc3c2c1 was tested, and the Potency was 1.41 µM (active). For CN1CCN(C(=O)c2ccc3cc(CCNc4ncnc5ccc(C#N)cc45)ccc3c2)CC1, the “activity change, negative = cytotoxicity” value was 1.08%. In the case of NC1CCC(Nc2cc(-c3cccc(NCc4cccc(F)c4)n3)c(Cl)cn2)CC1 (stereo not drawn), the Potency is reported as 0.891 µM (active). With COc1cc2ncnc(N3CCC(Oc4cnc5ccccc5n4)C3)c2cc1OC (stereo not drawn) the Potency was 1 µM (active). CC[C@]12C=CCN3CC[C@@]4(c5cc([C@@]6(C(=O)OC)C[C@H]7C[C@@H](C(C)(F)F)CN(Cc8c6[nH]c6ccccc86)C7)c(OC)cc5N(C)[C@H]4[C@@](O)(C(=O)OC)[C@@H]1OC(C)=O)[C@@H]32 was tested, and the Potency was 0.251 µM (active). CNS(=O)(=O)c1ccccc1Nc1nc(Nc2ccc(N3CCN(C)CC3)cc2OC)ncc1Cl was tested, and the Potency was 10 µM (active).
